PubChem BioAssay (NCI)
This is part of a sample that, as a whole, favours compounds with a hit. Of some 83,000 tested, about 20% had one in any assay.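 Single-concentration screen, 48 h exposure, 96-well plates. Endpoint: percent growth. Below 10 = active.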 Active and inactive are the calls of the source.

What was measured:
Experiment in all cases: NCI-60 one-dose screen, 48 h (100 = growth as untreated, 0 = no growth, -100 = all killed)
Details in all cases: 10 µM unless noted
HCT-15 colon = tested on: HCT-15 colon
HT29 colon = tested on: HT29 colon
SNB-75 CNS = tested on: SNB-75 CNS
SNB-19 CNS = tested on: SNB-19 CNS
U251 CNS = tested on: U251 CNS
PC-3 prostate = tested on: PC-3 prostate
SK-MEL-5 melanoma = tested on: SK-MEL-5 melanoma
UACC-62 melanoma = tested on: UACC-62 melanoma
LOX IMVI melanoma = tested on: LOX IMVI melanoma
SK-MEL-28 melanoma = tested on: SK-MEL-28 melanoma

Measured: growth

CCc1ccc2nc(NC(=O)Cc3csc(NC(=O)c4ccco4)n3)sc2c1
inactive: HCT-15 colon 95.5% | HT29 colon 86.5% | SNB-75 CNS 47.1% | SNB-19 CNS 64.4% | U251 CNS 67.3% | PC-3 prostate 66.1% | SK-MEL-5 melanoma 81.6% | UACC-62 melanoma 65.9% | LOX IMVI melanoma 85.7% | SK-MEL-28 melanoma 90.9%

CCOC(=O)c1sc2ncc(-c3ccc(C)cc3)n2c1C
inactive: HCT-15 colon 90.1% | HT29 colon 93.1% | SNB-75 CNS 74.7% | SNB-19 CNS 94.5% | U251 CNS 96.2% | PC-3 prostate 81% | SK-MEL-5 melanoma 95.1% | UACC-62 melanoma 72.6% | LOX IMVI melanoma 85.2% | SK-MEL-28 melanoma 102%

Cc1nc(/N=C(\N)NC(=O)Nc2cccc(Cl)c2)sc1C
inactive: HCT-15 colon 32% | HT29 colon 30.2% | SNB-75 CNS 21.9% | SNB-19 CNS 83.2% | U251 CNS 83.5% | PC-3 prostate 81.5% | UACC-62 melanoma 60.5% | LOX IMVI melanoma 68.8% | SK-MEL-28 melanoma 69%

c1ccc(-c2nc3sc(-c4ccccc4)cn3n2)cc1
inactive: HCT-15 colon 91.6% | HT29 colon 90.3% | SNB-75 CNS 84.3% | SNB-19 CNS 88.5% | U251 CNS 93.6% | PC-3 prostate 63% | UACC-62 melanoma 66.9% | LOX IMVI melanoma 83.3%

CCn1cnc2c1c(=O)[nH]c(=O)n2CC1CCC(CNS(=O)(=O)c2ccc(OC3CCOCC3)c(F)c2)CC1 (stereo unspecified)
inactive: HCT-15 colon 86.6% | HT29 colon 37.8% | SNB-19 CNS 59% | U251 CNS 67.9% | PC-3 prostate 45.9% | UACC-62 melanoma 24.1% | LOX IMVI melanoma 38.4% | SK-MEL-28 melanoma 64.1%
active: SNB-75 CNS 7.93%

Cc1ccc(-c2cnc3sc(C(=O)NCCc4ccccc4)c(C)n23)cc1
inactive: HCT-15 colon 97.9% | HT29 colon 113% | SNB-75 CNS 79.3% | SNB-19 CNS 92.1% | U251 CNS 95% | PC-3 prostate 81.7% | UACC-62 melanoma 85.9% | LOX IMVI melanoma 84.4% | SK-MEL-28 melanoma 104%

COc1ccc(C2CC(c3ccc(Nc4ccnc5cc(Cl)ccc45)cc3)=NN2C=O)cc1 (stereo unspecified)
inactive: HCT-15 colon 23.6% | HT29 colon 33.2% | SNB-75 CNS 77.1% | SNB-19 CNS 81.5% | U251 CNS 63.4% | PC-3 prostate 72.3% | UACC-62 melanoma 54.5% | LOX IMVI melanoma 20% | SK-MEL-28 melanoma 74.9%

CC/C=C\C[C@@H]1C/C=C2/C(=O)C=C[C@H]2C/C=C\CCCC(=O)O1
inactive: SNB-75 CNS 32.2%
active: HCT-15 colon -43.5% | HT29 colon -72.4% | SNB-19 CNS -31.4% | U251 CNS -94.2% | PC-3 prostate -37.6% | UACC-62 melanoma -61.1% | LOX IMVI melanoma -77.1% | SK-MEL-28 melanoma -75.6%

Cc1ccc(S(=O)(=O)Oc2ccc(NC(=O)c3ccc(Cl)cc3)cc2)cc1
inactive: HCT-15 colon 88.8% | HT29 colon 94.9% | SNB-75 CNS 98.7% | SNB-19 CNS 94.2% | U251 CNS 97.1% | PC-3 prostate 93.2% | UACC-62 melanoma 95.8% | LOX IMVI melanoma 95.1% | SK-MEL-28 melanoma 108%

Nc1ccc(Sc2ccc([N+](=O)[O-])c3nonc23)cc1
inactive: HCT-15 colon 58.2% | HT29 colon 70.8% | SNB-75 CNS 90.7% | SNB-19 CNS 95.6% | U251 CNS 90.9% | PC-3 prostate 87.1% | UACC-62 melanoma 84.5% | LOX IMVI melanoma 80.3% | SK-MEL-28 melanoma 102%

CCOC(=O)c1nc(Nc2ccc(C(C)=O)cc2)sc1C
inactive: HCT-15 colon 96.8% | HT29 colon 97.5% | SNB-75 CNS 89.7% | SNB-19 CNS 95.9% | U251 CNS 101% | PC-3 prostate 99.5% | SK-MEL-5 melanoma 100% | UACC-62 melanoma 95.1% | LOX IMVI melanoma 99.9% | SK-MEL-28 melanoma 102%

COc1ccc(C(=O)N=Nc2c(O)n(C)c3ccccc23)cc1
inactive: HCT-15 colon 91.6% | HT29 colon 103% | SNB-75 CNS 91.6% | SNB-19 CNS 87.3% | U251 CNS 98.5% | PC-3 prostate 90.9% | UACC-62 melanoma 90.6% | LOX IMVI melanoma 81.8% | SK-MEL-28 melanoma 107%

COc1ccc(N)c(N)c1
inactive: HCT-15 colon 101% | HT29 colon 104% | SNB-75 CNS 85.7% | SNB-19 CNS 96.7% | U251 CNS 107% | PC-3 prostate 99.4% | UACC-62 melanoma 93.6% | LOX IMVI melanoma 99.3% | SK-MEL-28 melanoma 111%

Cc1cc(O)c(C2=NN(c3ccc(S(N)(=O)=O)cc3)C(c3ccccc3O)C2)cc1Cl (stereo unspecified)
inactive: HCT-15 colon 17.5% | SNB-75 CNS 41.5% | SNB-19 CNS 65.4% | UACC-62 melanoma 21.3% | SK-MEL-28 melanoma 53.9%
active: HT29 colon -18.4% | U251 CNS 2.38% | PC-3 prostate 9.8% | LOX IMVI melanoma -89.6%

CCN(CC)CCCNc1nc2ccccc2c2c(=O)c3cc(Cl)ccc3sc12
inactive: HCT-15 colon 36.2% | HT29 colon 11.7% | SNB-75 CNS 68.3% | SNB-19 CNS 79.6% | U251 CNS 41.5% | PC-3 prostate 54.7% | SK-MEL-5 melanoma 92.7% | UACC-62 melanoma 73.8% | SK-MEL-28 melanoma 84.3%
active: LOX IMVI melanoma -81.2%

OC(c1ccccc1)C(NC(Cc1ccccc1)c1ccccc1)c1ccccc1 (stereo unspecified)
inactive: HCT-15 colon 89.2% | HT29 colon 71.3% | SNB-75 CNS 90.9% | SNB-19 CNS 87.6% | U251 CNS 86.4% | PC-3 prostate 80.5% | UACC-62 melanoma 69.4% | LOX IMVI melanoma 89.2% | SK-MEL-28 melanoma 97.8%

Fc1cc(-c2nnc3n2NC(=Nc2ccc(Cl)cc2)CS3)c(Cl)cc1Cl
inactive: HCT-15 colon 97.3% | HT29 colon 93.8% | SNB-75 CNS 71.7% | SNB-19 CNS 93.6% | U251 CNS 94.9% | PC-3 prostate 111% | UACC-62 melanoma 81.4% | LOX IMVI melanoma 86.5% | SK-MEL-28 melanoma 99%

O=C(O)c1cn(C2CC2)c2cc(N3CCN(C(=O)Nc4nc(-c5ccc(Cl)cc5)cs4)CC3)c(F)cc2c1=O
inactive: SNB-19 CNS 23.9% | U251 CNS 10.8% | SK-MEL-28 melanoma 39.4%
active: HCT-15 colon 7.05% | HT29 colon 5.06% | SNB-75 CNS 9.36% | PC-3 prostate -2.99% | UACC-62 melanoma -4.17% | LOX IMVI melanoma -66.8%

CCOC(=O)c1cn2ncnc(Oc3ccc(NC(=O)NCCN4CCOCC4)c(Cl)c3)c2c1C
inactive: HCT-15 colon 96.3% | HT29 colon 104% | SNB-75 CNS 76.8% | SNB-19 CNS 95.1% | U251 CNS 98.4% | PC-3 prostate 91.2% | UACC-62 melanoma 97.6% | LOX IMVI melanoma 99.7% | SK-MEL-28 melanoma 97.1%

O=C(CCN1C(=O)/C(=C/c2ccc(O)cc2)SC1=S)Nc1ccc(Cl)cc1
inactive: HCT-15 colon 91.2% | HT29 colon 108% | SNB-75 CNS 90.4% | SNB-19 CNS 89.7% | U251 CNS 96.5% | PC-3 prostate 88.1% | UACC-62 melanoma 83.3% | LOX IMVI melanoma 97.8% | SK-MEL-28 melanoma 99.2%

CC(=O)Oc1ccccc1C(=O)N=C1[Se]CCCN1C(=O)c1ccccc1OC(C)=O
active: SNB-75 CNS -28.9% | SNB-19 CNS -55.1% | LOX IMVI melanoma -64.1%
inactive: HCT-15 colon 21.5% | HT29 colon 95.5% | U251 CNS 23.4% | PC-3 prostate 19.6% | UACC-62 melanoma 73.6% | SK-MEL-28 melanoma 18.5%

COc1ccc(-c2nc3sc(-c4ccc(Cl)cc4)cn3n2)cc1
inactive: HCT-15 colon 72% | HT29 colon 17.3% | PC-3 prostate 58.1% | SK-MEL-5 melanoma 72.6% | UACC-62 melanoma 68.6% | LOX IMVI melanoma 54.2% | SK-MEL-28 melanoma 100%
active: SNB-75 CNS -1.66% | SNB-19 CNS -1.95% | U251 CNS -67.9%

Cc1[nH]c(C(=O)Nc2ccc(C(=O)N3CCNCC3)cc2OC(C)C)c(Cl)c1Cl
inactive: HCT-15 colon 49.7% | SNB-75 CNS 77.5% | SNB-19 CNS 77.5% | U251 CNS 35.8% | PC-3 prostate 71.5% | UACC-62 melanoma 102% | SK-MEL-28 melanoma 105%
active: HT29 colon 9.76% | LOX IMVI melanoma -16%

O=C(Nc1nc2ccc(F)cc2s1)c1cccnc1Nc1ccc(Cl)cc1Cl
active: HT29 colon 7.92% | PC-3 prostate 3.63%
inactive: HCT-15 colon 16.9% | SNB-75 CNS 34.7% | SNB-19 CNS 20.2% | U251 CNS 15.8% | UACC-62 melanoma 20.1% | LOX IMVI melanoma 32.5% | SK-MEL-28 melanoma 37.8%

C[C@]12CC[C@@H]3c4cc(OC(F)F)c(OS(N)(=O)=O)cc4CC[C@H]3[C@@H]1CC[C@@H]2O
active: SNB-75 CNS -15.7%
inactive: HCT-15 colon 13.2% | HT29 colon 13.9% | SNB-19 CNS 48.4% | U251 CNS 28.2% | PC-3 prostate 25.5% | UACC-62 melanoma 55.7% | LOX IMVI melanoma 28.6%

COc1ccc2cc(C(C)C(=O)Nc3ccc(-c4n[nH]c(=S)n4C4CCCCC4)cc3)ccc2c1 (stereo unspecified)
inactive: HCT-15 colon 54.3% | HT29 colon 85.1% | SNB-75 CNS 67% | SNB-19 CNS 80% | U251 CNS 56.8% | PC-3 prostate 39.2% | UACC-62 melanoma 58.3% | LOX IMVI melanoma 70.7% | SK-MEL-28 melanoma 75.6%

O=C(Oc1cccc2ccccc12)Oc1cccc2ccccc12
inactive: HCT-15 colon 106% | HT29 colon 118% | SNB-75 CNS 94.6% | SNB-19 CNS 103% | U251 CNS 103% | PC-3 prostate 71.6% | SK-MEL-5 melanoma 106% | UACC-62 melanoma 103% | LOX IMVI melanoma 99.2% | SK-MEL-28 melanoma 118%

Cc1ccc(C2CC(c3ccc(Nc4ccnc5cc(Cl)ccc45)cc3)=NN2C=O)cc1 (stereo unspecified)
inactive: HCT-15 colon 18.6% | HT29 colon 41.8% | SNB-75 CNS 76.3% | SNB-19 CNS 74.4% | U251 CNS 58.6% | PC-3 prostate 57.4% | SK-MEL-5 melanoma 10.4% | UACC-62 melanoma 36.9% | LOX IMVI melanoma 34% | SK-MEL-28 melanoma 51.7%

CCc1ccc(Oc2c(-c3ccc(OCc4ccc(Cl)cc4)cc3O)n[nH]c2C(F)(F)F)cc1
active: U251 CNS 9.9% | LOX IMVI melanoma 7.09%
inactive: HCT-15 colon 12.8% | HT29 colon 86.1% | SNB-75 CNS 36.6% | SNB-19 CNS 25.4% | PC-3 prostate 13.9% | UACC-62 melanoma 17.9% | SK-MEL-28 melanoma 22.9%
